# Source: PubChem BioAssay (NCI)
# Compounds without any hit were thinned out: in the full panel of roughly 83,000, 20% have a hit.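 Testing used 96-well plates and a 48-hour single-concentration exposure. Example: -40 means 40% of the starting cells died.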 Values without a mark were called inactive. The source made the active and inactive calls. How the source made its calls: active means growth percent below 10; inactive means the rest.
# System: MDA-MB-468 breast
# Assay: NCI-60 one-dose screen, 48 h (100 = growth as untreated, 0 = no growth, -100 = all killed)
# Conditions: 10 µM unless noted
row,SMILES,growth
1,COC(=O)[C@@H](C)C[C@H](Cc1ccccc1)NC(=O)c1csc([C@@H](C[C@H](C(C)C)N(C)C(=O)[C@@H](NC(=O)[C@H]2CCCN2C)C2CC2)OC(C)=O)n1,-9.22% (active)
2,Oc1c(Br)cc(Br)cc1Br.[Cu+2],102%
3,ClC1=C(Cl)C(Cl)(C2(Cl)C(Cl)=C(Cl)C(Cl)=C2Cl)C(Cl)=C1Cl,-59.2% (active)
4,COc1ccc(O)c(CNC(=O)CN2CCCC2=O)c1,108%
5,O=S(OO)c1cc(Cl)c(O)c(Cl)c1 (stereo not given),112%
6,CC[C@H](C)[C@H](NC(=O)[C@H]1CCCCN1C)C(=O)N(C)[C@H](C[C@@H](OC(C)=O)c1cccc(C(=O)N[C@@H](Cc2ccccc2)C[C@H](C)C(=O)O)n1)C(C)C,31.2%
7,CCCCOCCOP(=O)(OCCOCCCC)OCCOCCCC,91.5%
8,O=[N+]([O-])c1cc[n+]([O-])c2ccccc12,-60.4% (active)
9,O=C(O)C(Br)CBr (stereo not given),94.8%
10,N#CCN(CC#N)[N+](=O)[O-],112%
11,CC(=O)OC1CCC2(C)C(=CCC3C4CC(CN5CC5)C(=O)C4(C)CCC32)C1 (stereo not given),1.98% (active)
12,Nc1c(F)cc(-c2nc3cc(F)ccc3[se]2)cc1Br,-35.4% (active)
13,CCCC(=O)O[C@@H]1C[C@H]2C[C@@H](O[C@@H]3O[C@@H](C)[C@@H](O)[C@@H](O)[C@H]3OC)C[C@@H](C[C@@H](C)/C=C/C=C\C[C@@H]3O[C@@H](C[C@@H]3C)[C@@H](O)C[C@H]3C[C@@]1(O)C(=O)O3)O2,-6.3% (active)
14,ClCCN(CCCl)Cc1ccc(Nc2ccnc3cc(Cl)ccc23)cc1,-0.105% (active)
15,N#C[Se]CCN1C(=O)C2C(C1=O)[C@H]1C=C[C@@H]2S1 (stereo not given in full),-19.7% (active)
16,CCCC(C)(C)c1ccc2c(c1)OC(C)(C)[C@@H]1CC=C(C)C[C@@H]21,97.6%
17,O=C(Nc1ccc(Br)cc1)c1cc(Br)cc(Br)c1O,-23.3% (active)
18,COC12CC3C4=CCOC5CC(=O)N6c7ccccc7C1(CCN2C4)C6C53 (stereo not given),102%
19,NC(CCl)CCl,96.8%
20,O=C1NC(=O)C(CN2C(=O)C3(c4ccccc42)[C@H](Cl)C(=O)N3c2ccccc2)C(=O)N1 (stereo not given in full),-23.1% (active)

row,SMILES,growth
1,CCCCCCCCCCCCNC(c1ccccc1)C(O)c1ccccc1 (stereo not given),48.5%
2,NC(=O)OCC(CO)(c1ccccc1)c1ccccc1,93.8%
3,C=CCc1cc2c(cc1OCC)OCO2,101%
4,Cc1c(O)c(CN(CCCl)CCCl)cc(CN(CCCl)CCCl)c1O,84.4%
5,COc1ccc(/C=C\c2cc(OC)c(OC)c(OC)c2)cc1NC(=O)/C=C/c1ccc(OC)c(OC)c1,1.52% (active)
6,CN(Cc1cccnc1)N=O,103%
7,O=[N+]([O-])c1ccc(N2CCOCC2)c2c1no[n+]2[O-],2.62% (active)
8,CCOP(=O)(OCC)C(O)c1ccccc1Cl (stereo not given),103%
9,COC(=O)[C@@H](C)C[C@H](Cc1ccccc1)NC(=O)c1csc([C@@H](C[C@H](C(C)C)N(C)C(=O)[C@@H](NC(=O)[C@H]2CCCCN2C)c2ccc(F)cc2)OC(C)=O)n1,2.95% (active)
10,CC1(C)C2CCC1(CS(=O)(=O)O)C(=O)C2 (stereo not given),123%
11,C[C@]12CC[C@H](OC3OC(O)C(O)C(O)C3O)C=C1CCC1C2CC[C@]2(C)[C@@H](c3ccc(=O)oc3)CC[C@]12O (stereo not given in full),-63.8% (active)
12,CC(=O)O[C@H]1CCC2(C)C(=CCC3C2CCC2(C)/C(=N/OC(=O)c4ccc(N(CCCl)CCCl)cc4)CCC32)C1 (stereo not given in full),79.9%
13,Cc1cc(C(C)(C)c2ccc(O)c(C)c2)ccc1O,87.8%
14,C[CH2][Pb]([CH2]C)([CH2]C)[O]C(=O)COc1ccccc1,9.74% (active)
15,CO[C@H]1CC[C@@]2(C)C(=CC[C@@H]3[C@@H]2CC[C@]2(C)C(=O)C(=O)C[C@@H]32)C1,102%
16,Cc1c(NS(=O)(=O)c2ccccc2)ccc([N+](=O)[O-])c1Cl,34.5%
17,CC[C@H](C)[C@H](NC(=O)[C@H]1CCCCN1C)C(=O)N(C)[C@H](CCc1nc(C(=O)N[C@@H](Cc2ccccc2)C[C@H](C)C(=O)OC)cs1)C(C)C,35%
18,OC1CCCCC1N1CCC(c2ccccc2)CC1 (stereo not given),116%
19,CCOC(=O)P(=O)(OCC)OCC,110%
20,COc1ccccc1[As]=[As]c1ccccc1OC (stereo not given),-94.8% (active)
